Many of the other results were omitted from the sample, so hits are more common in it than they were.
KDM5B inhibitor = Primary screen for KDM5B Histone Demethylases FDH-coupled qHTS. Lysine-specific demethylase 5B (Homo sapiens), Q9UGL1. KDM5B demethylase, FDH-coupled NADH fluorescence (FDH is formaldehyde dehydrogenase). Potency, µM (highest dose often 57.7 µM), actives largely listed as inhibitors. 220,000 tested, 2.6% active. AID 1347165, 2019; active = well fitted inhibition curve with a large enough effect; note: nearly all actives have a fitted effect of over 70% in size
Target sequence (Q9UGL1 whole entry, looked up): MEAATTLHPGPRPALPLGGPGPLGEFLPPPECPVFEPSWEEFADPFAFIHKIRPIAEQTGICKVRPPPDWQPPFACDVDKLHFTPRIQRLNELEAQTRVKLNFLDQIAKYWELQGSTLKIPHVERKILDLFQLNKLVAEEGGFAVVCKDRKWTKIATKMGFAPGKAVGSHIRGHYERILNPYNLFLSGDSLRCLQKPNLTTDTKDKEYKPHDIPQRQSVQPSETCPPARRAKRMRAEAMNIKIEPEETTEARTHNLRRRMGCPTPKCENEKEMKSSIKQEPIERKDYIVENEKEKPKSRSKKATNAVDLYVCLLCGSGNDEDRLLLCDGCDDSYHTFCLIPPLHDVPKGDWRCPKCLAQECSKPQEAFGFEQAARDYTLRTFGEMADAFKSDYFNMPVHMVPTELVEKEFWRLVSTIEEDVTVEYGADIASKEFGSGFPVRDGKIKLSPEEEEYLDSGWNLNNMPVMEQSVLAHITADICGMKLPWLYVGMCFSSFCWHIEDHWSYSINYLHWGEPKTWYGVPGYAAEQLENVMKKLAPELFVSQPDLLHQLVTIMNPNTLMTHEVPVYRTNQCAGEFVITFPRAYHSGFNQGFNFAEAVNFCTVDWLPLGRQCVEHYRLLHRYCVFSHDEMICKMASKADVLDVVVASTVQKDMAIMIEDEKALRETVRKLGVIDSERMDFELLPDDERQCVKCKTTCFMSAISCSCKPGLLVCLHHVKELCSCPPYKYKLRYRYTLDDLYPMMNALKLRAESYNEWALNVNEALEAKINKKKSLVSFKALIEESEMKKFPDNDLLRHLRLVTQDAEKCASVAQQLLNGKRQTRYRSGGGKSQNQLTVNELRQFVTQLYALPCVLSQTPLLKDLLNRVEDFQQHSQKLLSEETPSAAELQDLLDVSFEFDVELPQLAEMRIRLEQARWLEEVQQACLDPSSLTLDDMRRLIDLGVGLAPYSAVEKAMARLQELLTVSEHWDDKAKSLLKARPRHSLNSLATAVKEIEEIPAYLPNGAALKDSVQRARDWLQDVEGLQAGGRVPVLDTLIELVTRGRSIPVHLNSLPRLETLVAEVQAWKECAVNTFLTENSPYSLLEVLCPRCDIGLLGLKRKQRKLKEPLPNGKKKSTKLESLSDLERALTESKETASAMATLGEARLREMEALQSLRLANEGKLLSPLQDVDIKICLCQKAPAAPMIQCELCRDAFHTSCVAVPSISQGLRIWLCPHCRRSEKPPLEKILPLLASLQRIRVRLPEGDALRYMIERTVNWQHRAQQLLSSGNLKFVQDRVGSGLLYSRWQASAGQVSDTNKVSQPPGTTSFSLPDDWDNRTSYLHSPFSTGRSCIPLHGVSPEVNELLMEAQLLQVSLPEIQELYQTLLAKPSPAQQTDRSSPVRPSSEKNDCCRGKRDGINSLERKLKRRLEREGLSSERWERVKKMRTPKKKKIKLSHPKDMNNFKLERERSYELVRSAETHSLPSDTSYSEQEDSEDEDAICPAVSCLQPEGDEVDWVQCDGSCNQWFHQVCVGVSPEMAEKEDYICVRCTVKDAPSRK
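Coupled FDH/NAD⁺ fluorescence readout. KDM5BΔAP 200 nM final; compound titration, 10 min RT preincubation; substrate mix 12.5 µM H3K4me3, 25 µM 2-OG, 50 µM Fe(II), 100 µM ascorbate, 0.25 mM NAD⁺, 0.25 U/mL FDH; ΔRFU over 30 min.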
Of the large screens only hits and unclear results are named; the others gave an inactive call.

Cc1ccc(N(Cc2cccs2)C(=O)c2cccs2)cc1	none
Cc1oc2cc(OCC(=O)Nc3ccc(N4CCOCC4)cc3)ccc2c(=O)c1-c1ccccc1	none
COC(=O)C(C)(C)NC(=O)c1ccc2c(c1)NC(=O)CS2	none
COc1ccc(CC(=O)Nc2ccc(=O)n3c2[C@@H]2C[C@@H](CN(S(=O)(=O)c4ccc(OC)cc4)C2)C3)cc1	none
Cc1cc(C)nc(SCc2nc3ccc(Cl)cn3c2Br)n1	none
Cn1ccc(C(=O)Nc2ccc3c(c2)OCCO3)n1	none
CCC1CCCCN1CCCNC(=O)c1sc2nc(C)cc(C)c2c1-n1cccc1 (stereo not given)	none
CN(C)c1nccnc1OC1CCN(S(=O)(=O)c2ccccc2)C1 (stereo not given)	none
COc1cc(C2CC(=O)Nc3c2c(C)nn3-c2ccc(C)cc2)cc(OC)c1O (stereo not given)	none
O=C(CCC[C@H]1NC[C@@H]2C[C@H]1CN(Cc1ccccc1)C2)NCCCn1cccn1	none
CCCNC(=O)COc1nc2ccccc2nc1N1CCOCC1	none
O=C([C@@H]1Cc2nc[nH]c2CN1Cc1ccc(C(F)(F)F)cc1)N1CCOCC1	none
COc1ccccc1NC(=O)Cn1nc(C(=O)O)c2ccccc2c1=O	none
COc1ccc(C2(C(=O)N(C)Cc3ccc(OC(F)(F)F)cc3)CCOCC2)cc1	none
CC(=O)c1ccc(NC(=O)C2(c3ccc(C)cc3)CCCC2)cc1	none
CC(=O)c1c(OS(=O)(=O)c2ccccc2-c2ccccc2)ccc2c(C)cc(=O)oc12	none
CN(C)c1cccc(C(=O)NC2CCN(c3cnn(C)c(=O)c3)CC2)c1	KDM5B inhibitor 25µM
COc1ccc(-c2cnc3n[nH]c(-c4sccc4C)c3n2)cc1	none
COc1ccc(-c2nc(SC(CC(=O)NCc3ccco3)c3ccccc3)n[nH]2)cc1 (stereo not given)	none
CC(C)c1nc2c(c(-c3ccc(O)cc3)n1)CN([S+](=O)([O-])c1cccc(C(F)(F)F)c1)CC2	none
Cc1ccc(CN2CCCC(c3nc(-c4cccnc4)no3)CCNC(=O)CC2)s1 (stereo not given)	none
O=C(NCCCOCC1CC1)c1cc(=O)[nH]c2ccccc12	none
Cc1ccc(C(=O)N2CCn3c(nnc3-c3ccccc3)C2)cc1	none
Cc1cc(C)[nH]n1	none
NC(=O)NC(=O)CSc1ncnc2ccccc12	none
CCN(CC)S(=O)(=O)c1cc(NC(=O)COC(=O)c2cc(C)nc3ccccc23)ccc1C	none
COc1ccc(NC(=O)c2nc(-c3ccccc3)n(-c3ccccc3Cl)n2)cc1	none
COc1cc(NC(=O)N[C@H]2CO[C@H]3[C@@H]2OC[C@@H]3Nc2nccc(-c3ccc(-c4ccccc4)cc3)n2)cc(OC)c1	none
CC(C)Cc1nnc(NC(=O)C2(c3cccc(F)c3)CCC2)s1	none
CC(C)(C)c1ccc(NC(=O)O[C@@H]2CO[C@H]3[C@@H]2OC[C@@H]3Nc2nccc(-c3ccccc3)n2)cc1	none
COc1cccc(N2CCN(C(=O)C3CCCN(Cc4cccnc4)CCC(=O)NCC3)CC2)c1 (stereo not given)	none
CCCNC(=O)NC(=O)CSc1ccc2ccccc2n1	none
Cc1cn2nc(C(=O)NC3CCCCCC3)cc2c(N2CCCC2)n1	KDM5B inhibitor 6.31µM
OC[C@@H]1O[C@H](CN(Cc2cccc(Cl)c2)Cc2cccc(Cl)c2)[C@H](N2CCN(c3ccccn3)CC2)[C@@H]1O	KDM5B inhibitor 25.1µM
CC(C)(C)c1ccc(NC(=O)O[C@@H]2CO[C@H]3[C@@H]2OC[C@@H]3Nc2nccc(-c3ccc4c(c3)OCO4)n2)cc1	KDM5B inhibitor 28µM
CCNc1ccc(S(=O)(=O)N(CC)CC)cc1N	none
CCCCNc1nc2c(c(=O)n(Cc3ccc(Br)cc3)c(=O)n2C)n1C	none
CCN(CC)S(=O)(=O)c1cccc(NS(=O)(=O)c2ccc3ccccc3c2)c1	none
CCOc1c(Br)cc(C(=O)OCc2ccc(C#N)cc2)cc1OC	none
CC1(C(=O)NC2CCOCC2)CCCc2cnc(NCc3ccccc3)nc21 (stereo not given)	KDM5B inhibitor 39.8µM
Cc1ccc(NC(=O)c2cn(-c3ccc4c(c3)OCCO4)nn2)cc1Cl	none
COc1ccc(-c2cn3c(n2)CO[C@@H](CNC(C)=O)C3)cc1	none
Cc1ccc(-c2cc(N3CCC(CNC(=O)c4cccc(N(C)C)c4)CC3)n[nH]2)cc1	KDM5B inhibitor 28µM
Cc1cc2cc(-c3c(C)noc3C)nc(NCc3cccc(F)c3)c2o1	none
O=C1CSc2ccc(C(=O)Nc3ccc(Oc4ccccc4)cc3)cc2N1	none
COc1ccccc1-c1cnc(Nc2ccc(Cl)cn2)c2c1CCO2	KDM5B inhibitor 35µM
CNC(=O)c1cccc(-c2cnc(Nc3ccncc3)c3c2CCO3)c1	none
COc1ccc(OC)c(NC(=O)C2CCCN2C(=O)C23CC4CC(CC(C4)C2)C3)c1 (stereo not given)	none
Cc1cn2nc(C(=O)NC3CCc4ccccc43)cc2c(N2CCCC2)n1 (stereo not given)	KDM5B inhibitor 14.1µM
COc1cc(CNc2nccc3c(=O)cc(N4CCOCC4)oc23)cc(OC)c1	KDM5B inhibitor 28.2µM
Cc1cccc(CNC(=O)c2cc3c(N4CCCC4)nc(C)cn3n2)c1	none
O=C(NCc1coc(-c2cccs2)n1)C1(c2ccc(Cl)cc2)CC1	none
COCCn1cnc2ccc(-c3ccnn3C)nc2c1=O	KDM5B inhibitor 35µM
CC(C)(C)NC(=O)NC(=O)CSc1nnc(-c2ccccc2)c(-c2ccccc2)n1	none
CN(C)c1ccc(-c2ccnc(N[C@H]3CO[C@H]4[C@@H]3OC[C@H]4OC(=O)NCc3ccccc3)n2)cc1	KDM5B inhibitor 28µM
CCCOCC(=O)N1CCc2onc(-c3ccc(C(F)(F)F)cc3)c2C1	none
CC(=O)Nc1ccc(S(=O)(=O)NC(c2ccc(F)cc2)c2cccs2)cc1 (stereo not given)	none
CCc1cccc2c(C(=O)O)cc(-c3cc(C)ccc3C)nc12	none
C[C@]1(CO)[C@H]2Cc3sc(NC(=O)c4ccc(F)cc4)nc3[C@@H](CC(=O)O)[C@]2(C)CC[C@H]1O	none
COc1ccc(-c2ccc3c(c2)C(=O)N2CC[C@H](NC(=O)CCC(=O)O)[C@H]2C(=O)N3)cc1	KDM5B inhibitor 20µM
O=C(O)[C@@H]1CN(Cc2ccccc2)C[C@@H]1C(=O)N1CCOCC1	none
COC[C@@H]1CN(c2ncccn2)C[C@H]1C(=O)NCCn1cccn1	KDM5B inhibitor 20µM
Cc1ccc(CNC(=O)COc2ccc3c(C)cc(=O)oc3c2)cc1	none
O=C(NCc1ccc(Br)cc1)c1n[nH]c2c1CCCC2	none
O=C(C1CCCN(Cc2cccc3ccccc23)C1)N1CCCCC1 (stereo not given)	none
COc1ccc(-c2cc3c(ccn3C)c(C(=O)NCc3cccnc3)n2)cc1	none
O=S(=O)(NCCc1ncc2ccccn12)c1ccc(Cl)cc1	none
Cc1cn2nc(C(=O)NCc3ccc(C(C)C)cc3)cc2c(N2CCCC2)n1	KDM5B inhibitor 35µM
COc1ccc(NC(=O)c2cc3c(N(C)Cc4ccccc4)nc(C)cn3n2)cc1	KDM5B inhibitor 32µM
CCn1cc(CN(C)C(=O)[C@H]2CN(Cc3ccccc3)C[C@H]2C(=O)O)c(C)n1	none
C/C=C/c1ccc(OCC(=O)OCC(=O)c2ccc3c(c2)OCO3)c(OC)c1	none
CCCn1c(=O)[nH]c(=O)c2c1nc(-c1ccc(Cl)cc1)n2CCOC	none
CCN(Cc1ccc(OC)c(OC)c1)S(=O)(=O)c1cnn(C)c1	none
Cc1cc2oc(C(=O)NCC(c3ccco3)N3CCOCC3)cc(=O)c2cc1Cl (stereo not given)	none
O=C(CCn1ccn2nc3c(c2c1=O)CCCC3)Nc1ccc(F)cc1	none
O=C(NC1CCN(Cc2ccc(Cl)cc2)CC1)c1ccc2nc(Cl)ccc2c1	none
COCCNC(=O)c1ccccc1NC(=O)c1nc(-c2ccccc2)oc1C	none
Cc1ccc(COC(=O)c2ccccc2C(=O)c2ccc(Cl)cc2)cc1	none
COC(=O)c1ccccc1NC(=O)c1cccc(N2CCCN(Cc3ccc(Cl)cc3)C2=O)c1	none
COc1ccccc1CNC(=O)[C@H]1CN(C(C)C)C[C@H]1C(=O)O	none
COc1ccccc1-c1cnc(NC(=O)C2CCOCC2)c2c1CCO2	none
CN1CCC(NC(=O)Cc2c[nH]c3ncc(-c4ccccc4)cc23)CC1	KDM5B inhibitor 35µM

Source: PubChem BioAssay (National Center for Advancing Translational Sciences (NCATS))
